Calls of active or inactive are those of the source.

Among the data in PubChem BioAssay are z-score and composite z-score values, retold here.

Experiment [1] can be described thus: optical density shifts of acrAB sulA E. coli – strain DRC41, OD650, 48 h, E. coli filamentation inducer project, primary screen (AID 1152).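 Note: E. coli MC1000 strain DRC41 lacking acrAB efflux pump and sulA.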 The note with it: higher = more signal, called active from +8 up or from −8 down.
A short description of experiment [2]: probe aLefty1 binding on compound microarray – biochemical, small-molecule microarray, 635/667 nm fluorescence, primary screen (AID 1153).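 Note: score merges spot fluorescence with signal-to-noise ratio from the scanned slide images.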 The note with it: higher = more signal.
Experiment [3] in a line: plasmodial surface anion channel blockers, osmotic lysis – cell-based, P. falciparum Indochina, OD700, 1 h, primary screen (AID 1154). Particulars: P. falciparum Indochina infected RBC osmotic lysis, higher = more signal, called active from +8 up or from −8 down.
Experiment [4] is described as follows: plasmodial surface anion channel blockers, osmotic lysis – cell-based, P. falciparum Indochina, OD700, 2 h, primary screen (AID 1155).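 Note: lysis reports solute entry through the parasite surface anion channel PSAC.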 Particulars: P. falciparum Indochina infected erythrocytes, higher = more signal, called active from +8 up or from −8 down.
Experiment [5] is described as follows: changes in parasitized red cell lysis, either direction – P. falciparum Indochina, OD700, 3 h, PSAC antagonist project, primary screen (AID 1156). The note with it: P. falciparum-infected erythrocytes, osmotic lysis, higher = more signal, called active from +8 up or from −8 down.
Experiment [6] is described as follows: plasmodial surface anion channel blockers, osmotic lysis – cell-based, P. falciparum Indochina, OD700, 18 h, primary screen (AID 1157). Particulars: P. falciparum Indochina infected erythrocytes, osmotic lysis OD700, 18 h; higher = more signal, called active from +8 up or from −8 down.
Experiment [7] is described as follows: S6 kinase pathway phospho-S6 level changes – cell-based, A549, cytoblot, luminescence, serum-stimulated, primary screen (AID 1158).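 Note: serum-stimulated A549 lung adenocarcinoma cells; signal is phosphorylated S6 detected by cytoblot immunostaining with HRP secondary.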 The note with it: 5 h, higher = more signal.
Experiment [8] has as its target NADPH oxidase 2 (Homo sapiens) (UniProt P04839). In words: compounds shifting NOX2 Amplex Red fluorescence – cell-based, HEK293-NOX2, PMA-stimulated, NOX inhibitor project, primary screen (AID 1159). Note: test concentration not given here. Particulars: 45 min, higher = more signal, called active from +8 up or from −8 down.
In experiment [9] the target is NADPH oxidase 4 (Homo sapiens) (UniProt Q9NPH5). Nature of the experiment: compounds shifting NOX4 Amplex Red fluorescence – cell-based, HEK293-NOX4, tetracycline-induced, NOX inhibitor project, primary screen (AID 1160). Particulars: HEK293-NOX4, Amplex Red H2O2 fluorescence, 45 min; higher = more signal, called active from +8 up or from −8 down.
Experiment [10] concerns the target NADPH oxidase 5 (Homo sapiens) (UniProt Q96PH1). Nature of the experiment: compounds shifting NOX5 Amplex Red fluorescence – cell-based, HEK293-NOX5, NOX inhibitor project, primary screen (AID 1161). Particulars: HEK293-NOX5, ionomycin, 45 min, higher = more signal.
Experiment [11] can be described thus: compound effects on lung adenocarcinoma cell viability – A549, calcein-AM fluorescence, 48 h, basal, profiling panel (AID 1162). Note: test concentration not given here. Particulars: higher = more signal.
The nature of experiment [12]: compound effects on differentiated 3T3-L1 adipocyte viability – cell-based, 3T3-L1 adipocytes, calcein-AM fluorescence, 48 h, basal, profiling panel (AID 1163). Note: test concentration not given here. Particulars: 3T3-L1 adipocytes viability, higher = more signal.
A short description of experiment [13]: compound effects on hepatocellular carcinoma cell viability – HepG2, calcein-AM fluorescence, 48 h, basal, profiling panel (AID 1164). Note: test concentration not given here. The note with it: higher = more signal.
Experiment [14] can be described thus: compound effects on multiple myeloma cell viability – MM1S, calcein-AM fluorescence, 48 h, basal, profiling panel (AID 1165).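 Note: viability of MM1S multiple myeloma cells under basal unstimulated conditions; test concentration not given here.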 Particulars: higher = more signal.
A short description of experiment [15]: calcein-AM signal in unstimulated myeloma cells – cell-based, calcein-AM fluorescence, 48 h, PK04 Diversity Set, profiling panel (AID 1166).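 Note: cells grown under basal conditions without added stimulus; test concentration not given here.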 The note with it: RPMI8226 myeloma viability, higher = more signal.
The nature of experiment [16]: JC-1 mitochondrial signal, unstimulated HepG2 cells – cell-based, JC-1 fluorescence, 24 h, 100 nL compound, profiling panel (AID 1167). Note: test concentration not given here. Particulars: HepG2 mitochondrial potential, higher = more signal.
Experiment [17] in a line: JC-1 mitochondrial signal, unstimulated adipocytes – cell-based, JC-1 fluorescence, 3T3-L1 adipocytes, 24 h, 100 nL compound, profiling panel (AID 1168). Note: test concentration not given here. Particulars: JC-1 mitochondrial fluorescence, higher = more signal, called active from +8 up or from −8 down.
Experiment [18] in a line: JC-1 mitochondrial signal, unstimulated myeloma cells – cell-based, JC-1 fluorescence, RPMI8226, 24 h, 100 nL compound, profiling panel (AID 1169). Note: test concentration not given here. The note with it: JC-1 mitochondrial potential fluorescence, higher = more signal.
The nature of experiment [19]: JC-1 mitochondrial signal, unstimulated MM1S myeloma – cell-based, JC-1 fluorescence, 24 h, 100 nL compound, profiling panel (AID 1170). Note: test concentration not given here. The note with it: MM1S mitochondrial potential, higher = more signal.
Experiment [20] in a line: resazurin metabolic signal in A549 cells – cell-based, resazurin fluorescence, 24 h, PK04 Diversity Set, profiling panel (AID 1171). Note: test concentration not given here. Particulars: A549 viability, higher = more signal, called active from +8 up or from −8 down. (In general: Resazurin is reduced to fluorescent resorufin, in cell work by metabolically active cells.)

NADPH oxidase 5 (Homo sapiens), sequence (Q96PH1 whole entry, looked up): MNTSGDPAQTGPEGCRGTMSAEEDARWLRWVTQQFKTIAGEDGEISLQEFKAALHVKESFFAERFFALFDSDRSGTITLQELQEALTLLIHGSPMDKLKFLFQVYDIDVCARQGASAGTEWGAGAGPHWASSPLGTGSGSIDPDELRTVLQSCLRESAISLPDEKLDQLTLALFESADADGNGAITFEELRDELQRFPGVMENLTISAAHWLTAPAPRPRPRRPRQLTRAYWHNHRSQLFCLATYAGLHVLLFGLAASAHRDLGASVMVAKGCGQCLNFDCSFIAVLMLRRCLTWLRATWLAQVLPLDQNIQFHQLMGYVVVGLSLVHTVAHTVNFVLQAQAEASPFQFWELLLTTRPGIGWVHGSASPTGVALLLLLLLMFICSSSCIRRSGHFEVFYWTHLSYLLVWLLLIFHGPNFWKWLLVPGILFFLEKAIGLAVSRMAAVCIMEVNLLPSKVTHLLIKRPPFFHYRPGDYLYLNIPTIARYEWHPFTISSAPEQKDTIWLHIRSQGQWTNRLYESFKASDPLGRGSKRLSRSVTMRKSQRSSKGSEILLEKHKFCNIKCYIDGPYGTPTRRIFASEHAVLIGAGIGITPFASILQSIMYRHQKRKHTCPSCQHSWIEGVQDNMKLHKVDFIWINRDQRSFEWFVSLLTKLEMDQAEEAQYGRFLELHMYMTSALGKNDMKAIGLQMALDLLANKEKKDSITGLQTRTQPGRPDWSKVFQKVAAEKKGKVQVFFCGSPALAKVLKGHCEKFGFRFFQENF
NADPH oxidase 4 (Homo sapiens), sequence (Q9NPH5 whole entry, looked up): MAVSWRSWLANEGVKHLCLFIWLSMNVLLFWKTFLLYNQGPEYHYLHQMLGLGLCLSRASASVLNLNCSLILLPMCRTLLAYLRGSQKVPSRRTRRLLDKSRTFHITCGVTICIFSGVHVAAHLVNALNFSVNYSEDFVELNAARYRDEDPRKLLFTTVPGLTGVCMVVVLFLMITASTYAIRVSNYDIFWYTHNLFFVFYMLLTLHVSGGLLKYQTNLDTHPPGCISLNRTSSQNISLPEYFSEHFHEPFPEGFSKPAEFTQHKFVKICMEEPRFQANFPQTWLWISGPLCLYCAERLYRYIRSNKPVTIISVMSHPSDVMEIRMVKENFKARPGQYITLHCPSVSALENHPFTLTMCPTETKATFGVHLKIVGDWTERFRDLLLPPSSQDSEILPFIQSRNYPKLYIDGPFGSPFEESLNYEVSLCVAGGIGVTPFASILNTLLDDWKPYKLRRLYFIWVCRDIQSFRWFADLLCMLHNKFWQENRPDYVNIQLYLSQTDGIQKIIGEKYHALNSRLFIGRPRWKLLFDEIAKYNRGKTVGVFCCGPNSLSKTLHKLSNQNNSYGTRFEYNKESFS
NADPH oxidase 2 (Homo sapiens), sequence (P04839 whole entry, looked up): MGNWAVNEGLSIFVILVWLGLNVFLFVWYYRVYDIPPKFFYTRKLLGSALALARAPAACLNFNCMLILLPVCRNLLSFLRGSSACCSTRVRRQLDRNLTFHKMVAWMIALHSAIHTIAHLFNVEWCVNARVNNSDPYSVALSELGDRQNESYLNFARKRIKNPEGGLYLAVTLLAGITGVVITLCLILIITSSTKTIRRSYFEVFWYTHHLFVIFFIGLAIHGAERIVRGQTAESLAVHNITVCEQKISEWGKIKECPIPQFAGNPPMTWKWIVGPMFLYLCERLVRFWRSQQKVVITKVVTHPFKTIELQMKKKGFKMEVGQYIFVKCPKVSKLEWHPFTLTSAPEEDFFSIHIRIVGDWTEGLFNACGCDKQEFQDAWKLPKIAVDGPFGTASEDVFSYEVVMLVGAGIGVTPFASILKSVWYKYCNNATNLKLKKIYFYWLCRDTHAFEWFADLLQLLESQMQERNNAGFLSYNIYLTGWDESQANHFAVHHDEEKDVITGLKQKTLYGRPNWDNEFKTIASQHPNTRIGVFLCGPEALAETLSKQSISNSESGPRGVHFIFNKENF

Regarding `C[C@@H](ON=C1[C@H]2CCn3c(=O)n(-c4ccccc4)c(=O)n3[C@H]2[C@H](O)[C@@H]2O[C@H]12)c1cn([C@@H]2COC[C@H]2O)nn1`, the z-score in experiment [1] was -0.212 (inactive); in experiment [3], 0.595 (inactive); in [4] it was 0.277 (inactive); in experiment [5], 0.0251 (inactive); in experiment [6] it was 0.122 (inactive); in experiment [7], -0.574. In addition, the z-score was -0.183 (inactive) in [8]; -0.242 (inactive) in experiment [9]; -0.461 in [10]; 0.0219 in [11]; -0.15 in [12]; 0.373 in [13]. The z-score was -0.289 in [14]; -0.292 in experiment [15]; -0.377 in experiment [16]; -1.84 (inactive) in experiment [17]; -0.0731 in experiment [18]; -0.696 in [19]. For the same molecule, the z-score in [20] is 0.0264 (inactive). Moreover, the composite z-score in experiment [2] was -0.255.

For `CCOC(=O)[C@H](CC(C)C)NC(=O)CCC1CC(OC(=O)NCc2cccc3ccccc23)CC2(CCCC(COC(=O)NCCCN3CCCC3=O)O2)O1` (stereo not given in full), the z-score is 0.261 (inactive) in experiment [1]; 0.51 (inactive) in experiment [3]; 0.936 (inactive) in experiment [4]; 0.662 (inactive) in [5]; 0.295 (inactive) in [6]; 0.285 in experiment [7]. Also, the z-score in experiment [8] is 1.51 (inactive); in experiment [9], 0.133 (inactive); in experiment [10], -0.877; in experiment [11], 0.367; in experiment [12], 1.15; in experiment [13] it was -0.839. For the same molecule, the z-score was -0.0471 in experiment [14]; -1.31 in experiment [15]; 0.106 in experiment [16]; -0.636 (inactive) in [17]; -0.555 in experiment [18]; -1.15 in experiment [19]. The z-score in experiment [20] was 0.489 (inactive). This molecule also yielded a composite z-score in experiment [2] of -0.177.

Take `COC(=O)[C@H](C)NC(=O)CCC1CC(OC(=O)NCCc2ccc(F)cc2)CC2(CCCC(COC(=O)NCCC(C)C)O2)O1` (stereo not given in full): the z-score in [1] is -0.484 (inactive); in experiment [3], 21.1 (active); in experiment [4], 4.7 (inactive); in experiment [5], 0.0444 (inactive); in experiment [6] it was 0.266 (inactive); in [7] it was 1.14. Moreover, the z-score in experiment [8] is 0.341 (inactive); in [9] it was 0.302 (inactive); in experiment [10], -0.385; in [11] it was 1.22; in experiment [12], 0.464; in experiment [13], -0.814. In addition, the z-score in [14] is -3.65; in experiment [15] it was -0.883; in experiment [16], -0.591; in experiment [17], 0.521 (inactive); in experiment [18] it was 0.198; in experiment [19] it was -1.51. Moreover, the z-score in experiment [20] is 0.693 (inactive). Also, the composite z-score in experiment [2] was 0.0844.

`C=Cc1ccc([C@H]2N[C@H](C(=O)O)CC[C@@H]2C)cc1`: the z-score was 0.374 (inactive) in experiment [1]; -0.27 (inactive) in experiment [3]; -0.344 (inactive) in [4]; -1.26 (inactive) in [5]; -0.267 (inactive) in [6]; -0.599 in experiment [7]. The z-score in experiment [8] was 1.06 (inactive); in experiment [9], -0.0223 (inactive); in experiment [10], 0.0584; in experiment [11] it was -0.241; in [12], -0.173; in experiment [13] it was 0.453. Also, the z-score in [14] was -0.568; in experiment [15], -1.15; in experiment [16], 0.547; in experiment [17], 0.0233 (inactive); in [18], 0.239; in [19] it was 0.43. Besides, the z-score in [20] was -0.439 (inactive). The molecule further yielded a composite z-score in experiment [2] of -0.338.

Consider `C=COC[C@@H]1CN2[C@@H](CC[C@@H](C)[C@@H]2c2ccc(Br)cc2)C(=O)O1`, for which the z-score in [1] is -0.778 (inactive); in [3] it was 2.08 (inactive); in experiment [4] it was -0.0728 (inactive); in experiment [5], 0.429 (inactive); in experiment [6], -0.959 (inactive); in experiment [7], 0.993. The z-score was 0.723 (inactive) in experiment [8]; -0.595 (inactive) in [9]; -1.14 in [10]; -0.0396 in experiment [11]; 0.566 in experiment [12]; -0.388 in [13]. In addition, the z-score was -1.04 in [14]; -0.731 in experiment [15]; -0.284 in experiment [16]; 0.347 (inactive) in [17]; -0.795 in experiment [18]; -0.228 in [19]. Moreover, the z-score in [20] was 0.378 (inactive). The composite z-score in [2] was -0.0984.
